In PubChem BioAssay (NCATS) one finds outcome and activity change, negative = cytotoxicity data, which are given here for 39 compounds.

Molecules are shown by their SMILES. Results filed as inconclusive are left out. Unmarked numbers belong to inactive results. Calls of active or inactive are those of the source. The call rests on the fitted dose curve; in most records, active means well fitted cell-killing curve with a large enough effect; inconclusive means small, poorly fitted or top-dose-only effect, or effect the other way; inactive means flat fitted curve, though single readings scatter. Where a SMILES comes first, the peptide text is derived from it.
On the % scale 0 is the no-effect control and ±100 the full control effect.

The subject of the test is CASKI. Briefly: Primary qHTS to identify gynecologic anti-cancer compounds using libraries of approved drugs and bioactive compounds (AID 1345084). Further: nearly all actives have a fitted effect of over 55% in size. Conditions: Gynecologic cancer cell panel viability, ATPlite luminescence, 48 h; series mostly up to 57.5 µM. A digest of the protocol:
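Cells, 1,000 per well, plated 16 h, then exposed 48 h at 37 C to compounds. Viability by ATPlite luminescence after 15 min at room temperature.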
For `OCC1OC(Oc2cc(O)cc(/C=C/c3ccc(OC4OC(CO)C(O)C(O)C4O)cc3O)c2)C(O)C(O)C1O` (centres undefined), the compound was called inactive.

As to `C[C@@H]1O[C@@H](O[C@H]2[C@H](O[C@H]3[C@H](O[C@H]4CC[C@@]5(C)C(CC[C@]6(C)C5CC=C5[C@@H]7CC(C)(C)CC(=O)[C@]7(C)CC[C@]56C)[C@@]4(C)CO)O[C@H](C(=O)O)[C@@H](O)[C@@H]3O)O[C@H](CO)[C@H](O)[C@@H]2O)[C@H](O)[C@H](O)[C@H]1O` (some centres undefined), the activity change, negative = cytotoxicity is 5.16% [at 11.6 µM]. In the case of `CC(O)C/C=C/C=C/C(=O)OC1C=C2COC(=O)C2(O)C2(C)CCCC(C)(C)C12` (centres undefined), the result was inactive.

Turning to `C[C@@H]1O[C@@H](O[C@H]2[C@H](O)[C@@H](O[C@@H]3O[C@H](CO)[C@H](O)[C@H](O)[C@H]3O)[C@H](O[C@H]3CC[C@@]4(C)C(CC[C@]5(C)C4CC=C4[C@@H]6CC(C)(C)CC[C@]6(C(=O)O[C@@H]6O[C@H](CO)[C@@H](O)[C@H](O)[C@H]6O)CC[C@]45C)C3(C)C)O[C@@H]2C(=O)O)[C@H](O)[C@H](O)[C@H]1O` (some centres undefined), the activity change, negative = cytotoxicity was -5.82% [at 11.6 µM]. Take `COc1ccnc(CCc2nc3ncccc3[nH]2)c1`: the compound was classed as inactive. With `CC(=O)O[C@@H]1[C@H](O[C@@H]2OC[C@](O)(CO)[C@H]2O)[C@@H](O[C@@H]2O[C@@H](C)[C@H](O)[C@@H](O[C@@H]3O[C@H](CO)[C@@H](O)[C@H](O)[C@H]3O)[C@H]2O)[C@H](OC(=O)[C@]23CCC(C)(C)C[C@H]2C2=CCC4[C@@]5(C)C[C@H](O)[C@H](O[C@@H]6O[C@H](C(=O)O)[C@@H](O)[C@H](O)[C@H]6O)[C@@](C)(C(=O)O)C5CC[C@@]4(C)[C@]2(C)CC3)O[C@@H]1C` (some centres undefined), the activity change, negative = cytotoxicity is 2.72% [at 6.55 µM]. `CC(C)CC(=O)O[C@@H]1O[C@H](CO)[C@@H](O[C@H]2O[C@H](C)[C@@H](N[C@H]3C=C(CO)[C@@H](O[C@H]4O[C@H](CO)[C@@H](O[C@H]5O[C@H](CO)[C@@H](O[C@H]6O[C@H](CO)[C@@H](O)[C@H](O)[C@H]6O)[C@H](O)[C@H]5O)[C@H](O)[C@H]4O)[C@H](O)[C@H]3O)[C@H](O)[C@H]2O)[C@H](O)[C@H]1O`: the activity change, negative = cytotoxicity is 2.85% [at 11.6 µM]. On to `NC[C@H]1CCC[C@@H](CNC(=O)[C@@H](Cc2c[nH]c3ccccc23)NC(=O)N2CCC3(C=Cc4ccccc43)CC2)C1`, for which the compound was called inactive. Regarding `CC1CCC2(C)CCC3(C)C(=CCC4C5(C)CCC(O)C(C)(C(=O)O)C5CCC43C)C2C1C` (centres undefined), the compound was called inactive. The same measure, in the same setting: as for `C[C@@H]1O[C@@H](O[C@H]2[C@@H]3C=CO[C@@H](O[C@@H]4O[C@H](CO)[C@@H](O)[C@H](O)[C@H]4O)[C@@H]3[C@@]3(CO)O[C@@H]23)[C@H](O)[C@H](O)[C@H]1OC(=O)/C=C/c1ccc(O)cc1`, the entry is “inactive”; as for `CC(CC12CCCN1C(=O)C1CCCN1C2=O)OC(N)=O` (centres undefined), “inactive”. Still for that read-out and setting: in the case of `CC/C=C\C(O)C(O)C1=C(C)C(=O)C2(O1)C(=O)NC(OC)(C(=O)c1ccccc1)C2O` (centres undefined) it was “inactive”; in that of `COc1c2cc(c(O)c1OC)CCCCC(O)CCc1ccc(O)c-2c1` (centres undefined), “inactive”; in that of `CC1CC(=O)[C@]2(O)C(C(=O)OCCc3ccc(O)cc3)=CO[C@@H](O[C@@H]3O[C@H](CO)[C@@H](O)[C@H](O)[C@H]3O)[C@H]12` (some centres undefined), “inactive”. Take `COC(=O)C1=CO[C@@H](O[C@@H]2O[C@H](CO)[C@@H](O)[C@H](O)[C@H]2O)C2C1CC(O)C2C` (some centres undefined): the compound was called inactive. On the same count and under the same terms, in the case of `CC(=O)OC[C@]12[C@H](OC(C)=O)[C@H](OC(=O)c3ccccc3)[C@@H]3[C@@H](OC(C)=O)[C@]1(OC3(C)C)[C@H](C)C[C@H](OC(=O)c1ccccc1)[C@@H]2OC(=O)c1ccccc1` it was “inactive”; in that of `C[C@]1(C2CCCC2)Cc2cc(OCC(=O)O)c(Cl)c(Cl)c2C1=O`, “inactive”; in that of `CC(NC(=O)c1ccccc1N)C(=O)O` (centres undefined), “inactive”. As for `O=C(Nc1ccn(Cc2c(F)cccc2C(F)(F)F)n1)c1c(F)cccc1F`, the activity change, negative = cytotoxicity was 7.64% [at 11.6 µM]. In the case of `O=C(OC(C(F)(F)F)C(F)(F)F)N1CCN(Cc2cccc(Oc3ccccc3)c2)CC1`, the compound was classed as inactive. For `C[C@H]1CC[C@@]2(OC1)O[C@H]1CC3C4CC[C@H]5C[C@@H](O)CC[C@]5(C)C4CC(=O)[C@]3(C)[C@H]1[C@@H]2C` (some centres undefined), the call was inactive. Regarding `Cc1oc(S(=O)(=O)N2CCCCC2)cc1NC(=O)Nc1ccccc1`, the call was inactive. Still for that read-out and setting: in the case of `CCC(C)/C=C(C)/C=C/C1=CC2=C(Cl)C(=O)C(C)(OC(C)=O)C(=O)C2=CN1C(CC(=O)O)C(=O)O` (centres undefined) it was “inactive”; in that of `CC(C)[C@](O)(c1ccc2cc(OC(F)F)c(OC(F)F)cc2c1)c1cn[nH]n1`, “inactive”. `COc1cc(C(=O)OC[C@H]2O[C@@H](OC(C)(C)C(=O)O)[C@H](O)[C@@H](O)[C@@H]2O)cc(OC)c1O`: the compound was called inactive.

With `COc1cc(C(C)=O)ccc1O[C@@H]1O[C@H](CO)[C@@H](O)[C@H](O)[C@H]1O`, the result was inactive. With `CC1(C)C(=O)CCC2(C)C1C(O)C=C1COC(=O)C12O` (centres undefined), the result was inactive. The same measure, in the same setting: in the case of `COc1cc(/C=C/c2ccccc2)c(C(=O)O)c(O)c1CC=C(C)C` it was “inactive”; in that of `CCC(C)C(C(=O)O)N1Cc2c(OCC=C(C)C)c(C)c(OC)c(C(=O)O)c2C1=O` (centres undefined), “inactive”. Still for that read-out and setting: in the case of `COC(=O)C1=CO[C@@H](O[C@@H]2O[C@H](CO)[C@@H](O)[C@H](O)[C@H]2O)[C@@H]2[C@@H](CO)[C@@H](O)C(O)[C@H]12` (some centres undefined) it was “inactive”. For the compound `CC(C)C[C@H](NC(=O)[C@@H]1O[C@H]1C(=O)O)C(=O)NCCCCN=C(N)N`, the compound was called inactive. In the case of `C[C@@H]1O[C@@H](OC[C@H]2O[C@@H](OCc3ccccc3)[C@H](O)[C@@H](O)[C@@H]2O)[C@H](O)[C@H](O)[C@H]1O`, the outcome was inactive. For the compound `CNC(=O)c1ccc2c(c1)CCO[C@H]2CCN1CCN(c2ccc(C(N)=O)cc2)CC1`, the outcome was inactive. On the same count and under the same terms, in the case of `COC(=O)C1=COC(OC2OC(CO)C(O)C(O)C2O)C2C(COC(=O)/C=C/c3ccc(O)c(O)c3)C(O)C(O)C12` (centres undefined) it was “inactive”; in that of `CC(C)C1NC(=O)CNC(=O)C2CCCN2C(=O)C(Cc2c[nH]c3ccccc23)NC(=O)CNC(=O)C(Cc2ccc(O)cc2)NC(=O)CNC1=O` (centres undefined) (cyclo(GVGYGWP); configuration not given here), “inactive”. Consider `CC(C)c1ccc2c(c1)C(=O)CC1C(C)(C(=O)O)CCCC21C` (centres undefined), for which the result was inactive. As to `C=C1CCC2(C(=O)OC3OC(CO)C(O)C(O)C3O)CCC3(C)C(=CCC4C5(C)CCC(OC6OC(CO)C(OC7OC(C)C(O)C(O)C7O)C(OC7OCC(O)C(O)C7O)C6O)C(C)(C)C5CCC43C)C2C1` (centres undefined), the activity change, negative = cytotoxicity was -6.54% [at 11.6 µM]. Regarding `C=C1CC2C(C)(CCC(=O)O)C(C(C)(C)O)CCC2(C)C2(C(=O)OC)C(=O)C(C)(O)C(=O)C12C` (centres undefined), the outcome was inactive.

Consider `COc1ccc(-n2c(SCC#N)nc3sc4c(c3c2=O)CCCC4)cc1`, for which the result was inactive.
